# ± gives the standard deviation of the averaged measurements. The full ranking holds about 2,900 compounds; the median of “NF-kB SEAP reporter activity, fold change vs agonist alone” is about 0.99, and the highest 2% start at about 2.6. For the sample, the highest values were picked, then their nearest neighbours and some compounds at random.
# How the values were obtained:
# RAW-Dual [1] = assay: NF-kB SEAP reporter activity, fold change vs agonist alone; cytotoxicity flag (confluency mask): not cytotoxic; higher = enhanced NF-kB activity
# In short: (§1)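 After 50 nL of library stock was delivered by pin tool to RAW-Dual macrophages (50,000 cells/well, DMEM, 384-well plates), a PRR agonist was added 1 h later and the plates were kept at 37 °C, 5% CO2. Twenty hours later, IRF was read from supernatant by QuantiLuc luminescence and NF-κB by QuantiBlue absorbance at 620 nm. Reporter activity is stated as fold change over agonist-alone wells. Wells with IncuCyte confluency under 70% of agonist controls in both mask sets were counted as cytotoxic.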
# RAW-Dual [2] = assay: NF-kB SEAP reporter activity, fold change vs agonist alone; higher = enhanced NF-kB activity; settings: library stock concentration (final ~1000-fold dilution): 10 mM, cytotoxicity flag (confluency mask): not cytotoxic
# In short: as §1
# [3] = agonist: ODN 1826 (TLR9) 0.5 ug/mL
# [4] = agonist: Pam2CSK4 (TLR2/6) 0.1 ug/mL
# [5] = agonist: Pam3CSK4 (TLR2/1) 0.1 ug/mL
structure (smiles),measurement,setting,value
CC(C)(C)c1cc(C(=O)/C(C#N)=N/Nc2cccc(Cl)c2)no1 (library stock concentration (final ~1000-fold dilution): 10 mM),NF-kB SEAP reporter activity,RAW-Dual [1]; agonist: LPS (TLR4) 0.1 ug/mL,4.18
same,NF-kB SEAP reporter activity,RAW-Dual [1]; [3],1.16
same,NF-kB SEAP reporter activity,RAW-Dual [1]; [4],0.423
same,NF-kB SEAP reporter activity,RAW-Dual [1]; [5],0.673
Cn1nc(C(C)(C)C)cc1C(=O)NC(Cc1cccc(Cl)c1)C(=O)NCC#N (centres undefined),NF-kB SEAP reporter activity,RAW-Dual [2]; agonist: Imiquimod (TLR7) […],0.765
same,NF-kB SEAP reporter activity,RAW-Dual [2]; agonist: MPLA (TLR4) […],1.05
CC(C)(C)c1cc(C(=O)/C(C#N)=N/Nc2cccc(Cl)c2)no1,NF-kB SEAP reporter activity,RAW-Dual [2]; agonist: Imiquimod (TLR7) […],1.11
same,NF-kB SEAP reporter activity,RAW-Dual [2]; agonist: MPLA (TLR4) […],1.91
C=C1CCC2C(C)(CO)C(O)CCC2(C)C1C/C=C1/C(=O)OCC1O (centres undefined) (library stock concentration (final ~1000-fold dilution): 10 mM),NF-kB SEAP reporter activity,RAW-Dual [1]; agonist: LPS (TLR4) 0.1 ug/mL,0.565 ± 0.2
same,NF-kB SEAP reporter activity,RAW-Dual [1]; [3],0.418 ± 0.039
same,NF-kB SEAP reporter activity,RAW-Dual [1]; [4],0.96 ± 0.18
same,NF-kB SEAP reporter activity,RAW-Dual [1]; [5],0.65 ± 0.11
C=C1CCC2C(C)(CO)C(O)CCC2(C)C1C/C=C1/C(=O)OCC1O (centres undefined),NF-kB SEAP reporter activity,RAW-Dual [2]; agonist: Imiquimod (TLR7) […],0.933 ± 0.078
same,NF-kB SEAP reporter activity,RAW-Dual [2]; agonist: MPLA (TLR4) […],0.792 ± 0.1
Cc1ccc(NC(=O)c2ccnc(C(F)(F)F)c2)cc1-c1cc(OCCO)nc(N2CCOCC2)c1,NF-kB SEAP reporter activity,RAW-Dual [2]; agonist: Imiquimod (TLR7) […],1.03
same,NF-kB SEAP reporter activity,RAW-Dual [2]; agonist: MPLA (TLR4) […],0.836
Cc1ccc(NC(=O)c2ccnc(C(F)(F)F)c2)cc1-c1cc(OCCO)nc(N2CCOCC2)c1 (library stock concentration (final ~1000-fold dilution): 10 mM),NF-kB SEAP reporter activity,RAW-Dual [1]; agonist: LPS (TLR4) 0.1 ug/mL,1.01
same,NF-kB SEAP reporter activity,RAW-Dual [1]; [3],0.551
same,NF-kB SEAP reporter activity,RAW-Dual [1]; [4],0.265
same,NF-kB SEAP reporter activity,RAW-Dual [1]; [5],0.438
CC(C)C(CO)Nc1nc(Nc2cccc(Cl)c2)c2ncn(C(C)C)c2n1 (centres undefined),NF-kB SEAP reporter activity,RAW-Dual [2]; agonist: Imiquimod (TLR7) […],1.19
same,NF-kB SEAP reporter activity,RAW-Dual [2]; agonist: MPLA (TLR4) […],1.14
Nc1nc(NCCc2ccc(O)cc2)nc2nc(-c3ccco3)nn12,NF-kB SEAP reporter activity,RAW-Dual [2]; agonist: Imiquimod (TLR7) […],1.7
same,NF-kB SEAP reporter activity,RAW-Dual [2]; agonist: MPLA (TLR4) […],1.36
CC(C)n1cnc2c(NCCc3ccc(O)cc3)nc(-c3csc4ccccc34)nc21 (library stock concentration (final ~1000-fold dilution): 10 mM),NF-kB SEAP reporter activity,RAW-Dual [1]; agonist: LPS (TLR4) 0.1 ug/mL,3.02
same,NF-kB SEAP reporter activity,RAW-Dual [1]; [3],1.56
same,NF-kB SEAP reporter activity,RAW-Dual [1]; [4],0.535
same,NF-kB SEAP reporter activity,RAW-Dual [1]; [5],0.662
CC(C)n1cnc2c(NCCc3ccc(O)cc3)nc(-c3csc4ccccc34)nc21,NF-kB SEAP reporter activity,RAW-Dual [2]; agonist: Imiquimod (TLR7) […],2.38
same,NF-kB SEAP reporter activity,RAW-Dual [2]; agonist: MPLA (TLR4) […],2.64
Nc1nc(NCCc2ccc(O)cc2)nc2nc(-c3ccco3)nn12 (library stock concentration (final ~1000-fold dilution): 10 mM),NF-kB SEAP reporter activity,RAW-Dual [1]; agonist: LPS (TLR4) 0.1 ug/mL,1.81
same,NF-kB SEAP reporter activity,RAW-Dual [1]; [3],1.56
same,NF-kB SEAP reporter activity,RAW-Dual [1]; [4],1.16
same,NF-kB SEAP reporter activity,RAW-Dual [1]; [5],1.41
CC(C)C(CO)Nc1nc(Nc2cccc(Cl)c2)c2ncn(C(C)C)c2n1 (centres undefined) (library stock concentration (final ~1000-fold dilution): 10 mM),NF-kB SEAP reporter activity,RAW-Dual [1]; agonist: LPS (TLR4) 0.1 ug/mL,0.715
same,NF-kB SEAP reporter activity,RAW-Dual [1]; [3],1.05
same,NF-kB SEAP reporter activity,RAW-Dual [1]; [4],1.22
same,NF-kB SEAP reporter activity,RAW-Dual [1]; [5],0.679
C=C1CCC2C(C)(COC(=O)CCC(=O)O)C(OC(=O)CCC(=O)O)CCC2(C)C1C=CC1=CCOC1=O (centres undefined) (library stock concentration (final ~1000-fold dilution): 10 mM),NF-kB SEAP reporter activity,RAW-Dual [1]; agonist: LPS (TLR4) 0.1 ug/mL,1.34
same,NF-kB SEAP reporter activity,RAW-Dual [1]; [3],0.979
same,NF-kB SEAP reporter activity,RAW-Dual [1]; [4],1.26
same,NF-kB SEAP reporter activity,RAW-Dual [1]; [5],1.02
C=C1CCC2C(C)(COC(=O)CCC(=O)O)C(OC(=O)CCC(=O)O)CCC2(C)C1C=CC1=CCOC1=O (centres undefined),NF-kB SEAP reporter activity,RAW-Dual [2]; agonist: Imiquimod (TLR7) […],0.865
same,NF-kB SEAP reporter activity,RAW-Dual [2]; agonist: MPLA (TLR4) […],1.03
CN1CCN(CCCNc2ncc(Cl)c(-c3cc4c(C(=O)NC5CC5)cccc4s3)n2)CC1.Cl.Cl.Cl (library stock concentration (final ~1000-fold dilution): 10 mM),NF-kB SEAP reporter activity,RAW-Dual [1]; agonist: LPS (TLR4) 0.1 ug/mL,0.313 ± 0.14
same,NF-kB SEAP reporter activity,RAW-Dual [1]; [3],0.174 ± 0.0094
same,NF-kB SEAP reporter activity,RAW-Dual [1]; [4],0.0865 ± 0.0023
same,NF-kB SEAP reporter activity,RAW-Dual [1]; [5],0.134 ± 0.0077
CN1CCN(CCCNc2ncc(Cl)c(-c3cc4c(C(=O)NC5CC5)cccc4s3)n2)CC1.Cl.Cl.Cl,NF-kB SEAP reporter activity,RAW-Dual [2]; agonist: Imiquimod (TLR7) […],0.215 ± 0.045
same,NF-kB SEAP reporter activity,RAW-Dual [2]; agonist: MPLA (TLR4) […],0.2944 ± 0.00089
CCO.N#CC(=C(\N)Sc1ccccc1N)/C(C#N)=C(/N)Sc1ccccc1N (library stock concentration (final ~1000-fold dilution): 10 mM),NF-kB SEAP reporter activity,RAW-Dual [1]; agonist: LPS (TLR4) 0.1 ug/mL,0.241
same,NF-kB SEAP reporter activity,RAW-Dual [1]; [3],0.368
same,NF-kB SEAP reporter activity,RAW-Dual [1]; [4],0.0792
same,NF-kB SEAP reporter activity,RAW-Dual [1]; [5],0.146
CCO.N#CC(=C(\N)Sc1ccccc1N)/C(C#N)=C(/N)Sc1ccccc1N,NF-kB SEAP reporter activity,RAW-Dual [2]; agonist: Imiquimod (TLR7) […],0.206
same,NF-kB SEAP reporter activity,RAW-Dual [2]; agonist: MPLA (TLR4) […],0.236
CCOC(=O)c1ccc(NC2CCCCC2)c(N)c1 (library stock concentration (final ~1000-fold dilution): 10 mM),NF-kB SEAP reporter activity,RAW-Dual [1]; agonist: LPS (TLR4) 0.1 ug/mL,2.07
same,NF-kB SEAP reporter activity,RAW-Dual [1]; [3],1.28
same,NF-kB SEAP reporter activity,RAW-Dual [1]; [4],0.963
same,NF-kB SEAP reporter activity,RAW-Dual [1]; [5],1.09
CCn1cc(C(=O)O)c(=O)c2c(N)c(F)c(NC3CCCCC3)cc21 (library stock concentration (final ~1000-fold dilution): 10 mM),NF-kB SEAP reporter activity,RAW-Dual [1]; agonist: LPS (TLR4) 0.1 ug/mL,4.89
same,NF-kB SEAP reporter activity,RAW-Dual [1]; [3],2.9
same,NF-kB SEAP reporter activity,RAW-Dual [1]; [4],1.85
same,NF-kB SEAP reporter activity,RAW-Dual [1]; [5],3.32
CCn1cc(C(=O)O)c(=O)c2cc(F)c(N3CCN(C)CC3)cc21.CS(=O)(=O)O (library stock concentration (final ~1000-fold dilution): 10 mM),NF-kB SEAP reporter activity,RAW-Dual [1]; agonist: LPS (TLR4) 0.1 ug/mL,0.962
same,NF-kB SEAP reporter activity,RAW-Dual [1]; [3],1.03
same,NF-kB SEAP reporter activity,RAW-Dual [1]; [4],1.11
same,NF-kB SEAP reporter activity,RAW-Dual [1]; [5],1.12
CCOC(=O)c1ccc(NC2CCCCC2)c(N)c1,NF-kB SEAP reporter activity,RAW-Dual [2]; agonist: Imiquimod (TLR7) […],1.14
same,NF-kB SEAP reporter activity,RAW-Dual [2]; agonist: MPLA (TLR4) […],1.57
CCn1cc(C(=O)O)c(=O)c2cc(F)c(N3CCN(C)CC3)cc21.CS(=O)(=O)O,NF-kB SEAP reporter activity,RAW-Dual [2]; agonist: Imiquimod (TLR7) […],0.916
same,NF-kB SEAP reporter activity,RAW-Dual [2]; agonist: MPLA (TLR4) […],0.878
CCn1cc(C(=O)O)c(=O)c2c(N)c(F)c(NC3CCCCC3)cc21,NF-kB SEAP reporter activity,RAW-Dual [2]; agonist: Imiquimod (TLR7) […],1.75
same,NF-kB SEAP reporter activity,RAW-Dual [2]; agonist: MPLA (TLR4) […],1.95

# From the supplement of paper PMC10037445
